Records with an inconclusive call do not appear. A number with no mark means an inactive call. Activity calls are given as the source filed them. Calls come from the whole dose curve; as a rule, active = well fitted inhibition curve with a large enough effect; inconclusive = small, poorly fitted or top-dose-only effect, or effect the other way; inactive = flat fitted curve, though single readings scatter.
Target: D(1A) dopamine receptor (Homo sapiens) (UniProt P21728)
Experiment: HTS Assay for Allosteric Agonists of the Human D1 Dopamine Receptor: Primary Screen for Antagonists (AID 488983); note: nearly all actives have a fitted effect of over 65% in size
Conditions: D1 receptor cell assay, antagonist mode, qHTS titration; series mostly up to 41.8 µM; activity change, negative = inhibition: at the top concentration
Source text: Dopamine receptors (DARs) are involved in the etiology and/or therapy of a number of neuropsychiatric and endocrine disorders. For instance, all receptor-based antiparkinsonian drugs work via stimulating the […] DAR subtype whereas all FDA-approved antipsychotic agents are antagonists of this receptor. […] There are three different types of allosteric modulators that we are seeking, two of which will stimulate or augment receptor signaling, allosteric agonists and potentiators, while the third, allosteric antagonists, will attenuate receptor signaling. The present primary screening assay measures compound agonism by tracking calcium flux in a […], inducible Hek293 Trex D1 cell line.
Freshly passaged cells are plated in 1536 well black, clear bottom plates at a density of 4000 cells/well in 3 ul of complete media containing 1x tetracycline inducer. After an overnight incubation at 30 C in 5% CO2, cells are loaded with 2 ul of the no wash Calcium Assay Kit (ABD Bioquest) and incubated at room temperature for 30 to 90 minutes. A 10 cycle (1 second/cycle) baseline measurement is taken and then the FDSS online 1536 pintool delivers 23 nl of compound library (as well as dopamine controls) to the plate. The plate is measured for kinetically at 1 cycle/sec for 180 seconds and is considered to be the agonist portion of the assay (eg, compounds which activate a positive calcium response during this portion are flagged as potential agonists). Following the 180 second read, 1 ul of an EC80 of dopamine is delivered by an onboard pipette head. Measurements are taken kinetically for an additional 180 seconds.
% is set by controls: 0 for no effect and ±100 for the full control effect; potency is the fitted concentration of half-maximal effect.

Chain of D(1A) dopamine receptor (Homo sapiens) (P21728 whole entry, looked up): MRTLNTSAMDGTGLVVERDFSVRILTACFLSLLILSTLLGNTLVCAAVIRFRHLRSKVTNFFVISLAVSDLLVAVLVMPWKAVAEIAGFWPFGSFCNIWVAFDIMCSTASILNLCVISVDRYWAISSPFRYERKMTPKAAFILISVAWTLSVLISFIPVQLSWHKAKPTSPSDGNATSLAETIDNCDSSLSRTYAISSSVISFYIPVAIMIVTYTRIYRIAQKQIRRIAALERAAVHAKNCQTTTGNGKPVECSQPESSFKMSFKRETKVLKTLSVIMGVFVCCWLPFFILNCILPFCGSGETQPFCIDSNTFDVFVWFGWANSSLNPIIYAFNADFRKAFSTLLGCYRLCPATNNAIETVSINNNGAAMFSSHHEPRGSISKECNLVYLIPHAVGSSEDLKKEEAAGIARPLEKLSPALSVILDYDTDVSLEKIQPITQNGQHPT

| Compound | activity change, negative = inhibition | Potency |
| --- | --- | --- |
| CC(C)COC(=O)OCN1C(=O)CN(CCN2CC(=O)N(COC(=O)OCC(C)C)C(=O)C2)CC1=O | 10.3% | – |
| Oc1ccc(O)cc1 | 8.31% | – |
| CN1C2CCC1CC(OC(=O)c1c[nH]c3ccccc13)C2 (configuration not stated) | 3.05% | – |
| CC(CCc1ccccc1)NCC(O)c1ccc(O)c(C(N)=O)c1 (configuration not stated) | 15.4% | – |
| C1CCc2nnnn2CC1 | -7.88% | – |
| C[C@@H]1C(=O)NC2=Nc3cccc(Cl)c3CN21 | -7.83% | – |
| C[C@]12CC[C@@H]3c4ccc(O)cc4CC[C@H]3[C@@H]1CC[C@@H]2O | 17.6% | – |
| COc1cc(NS(C)(=O)=O)ccc1Nc1c2ccccc2nc2ccccc12 | – | 1.12 µM (active) |
| O=C(O)c1cc2cc(Cc3cccnc3)ccc2o1 | 10.5% | – |
| CCCn1c(=O)[nH]c(=O)c2[nH]cnc21 | -2.8% | – |
| CC(=O)O[C@H]1C[C@@H]2CC[C@@H]3[C@H](CC[C@@]4(C)[C@H]3C[C@H]([N+]3(C)CCCCC3)[C@@H]4OC(C)=O)[C@@]2(C)C[C@@H]1[N+]1(C)CCCCC1 | 3.59% | – |
| Nc1cc(Cl)c(NC2=NCCN2)c(Cl)c1 | 3.95% | – |
| N[C@H](CO)C(=O)O | 1.83% | – |
| N[C@@H](Cc1cnc[nH]1)C(=O)O | 6.95% | – |
| CC[C@H](C)C(=O)O[C@H]1CCC=C2C=C[C@H](C)[C@H](CC[C@@H]3C[C@@H](O)CC(=O)O3)[C@H]21 | 10.9% | – |
| C[N+]1(CCCCC[N+]2(C)CCCC2)CCCC1 | 4.2% | – |
| CCC(NC(C)C)C(O)c1ccc(O)c(O)c1 (configuration not stated) | 2.75% | – |
| O=C1CCC(c2ccc(-n3ccnc3)cc2)=NN1 | 0.7% | – |
| CC1(C)CCC(NC(=O)[C@@H](N)CCC(=O)O)CC1 | 11.3% | – |
| COC(=O)[C@H]1[C@H]2C[C@H]3c4[nH]c5ccccc5c4CCN3C[C@H]2CC[C@@H]1O | 3.05% | – |
| CCCC1O[C@@H]2C[C@H]3[C@@H]4CCC5=CC(=O)C=C[C@]5(C)[C@H]4[C@@H](O)C[C@]3(C)[C@]2(C(=O)CO)O1 (some centres not stated) | 16.5% | – |
| COc1cc2c(cc1O)CC[C@@H]1[C@@H]2CC[C@]2(C)[C@@H](O)CC[C@@H]12 | -4.05% | – |
